According to PubChem BioAssay (NCI):
Several values for one entry are separate records, joined by “and”; a condition that tells them apart may be missing. Equal entries are not always repeated. This is part of a sample that, as a whole, favours compounds with a hit. Of some 83,000 tested, about 20% had one in any assay.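 Assay: single dose, 48 h. Readout: percent growth (0 = no net growth; negative = cell death). Active: <10.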 A number with no mark means an inactive call. Activity calls are given as the source filed them.

Each molecule was assayed on MDA-MB-468 breast (assay: NCI-60 one-dose screen, 48 h (100 = growth as untreated, 0 = no growth, -100 = all killed)). Details: 10 µM unless noted.

Structure (SMILES) | growth
CN1C2CCC1[C@@H](COC(=O)c1ccccc1)[C@@H](O)C2 (some centres undefined) | 86.1%
N#C[Se]Cc1cc(-c2ccccc2)n(-c2ccc(S(N)(=O)=O)cc2)n1 | -66.1% (active)
CC(=O)OCc1cc[c]([Hg][Cl])o1 | 21%
COC(=O)[C@@H](C)C[C@H](Cc1ccc(F)cc1)NC(=O)c1csc([C@@H](C[C@H](C(C)C)N(C)C(=O)[C@@H](NC(=O)[C@H]2CCCCN2C)C(C)C)OC(C)=O)n1 | 21%
ClCCN(CCCl)C(c1ccccc1)c1ccc(Cl)cc1 (centres undefined) | 35.1%
Cc1cnc(/C=C/C(=O)O)cc1-c1cc2c(cc1C)C(C)(C)CCC2(C)C | 95.4%
O=[N+]([O-])c1cc(Cl)c(Cl)c([N+](=O)[O-])c1Cl | 9.01% (active)
COc1cc(N(CCCl)CCCl)ccc1C=Nc1ccccc1C(=O)O | 63.3%
O=C1C=Cc2ccccc2C1=O | 104%
CC(=O)c1ccc(C(=O)NCC2CCC3(CC2)OOC2(CCCCC2)OO3)cc1 | 65.7%
C/C(=N/OC(=O)N(C)C)c1ccc(Cl)cc1Cl | 114%
COc1ccc(/C=C/c2cc(OC)c(OC)c(OC)c2)cc1NC(=O)/C=C/c1ccc(F)cc1 | 13.3%
COC(=O)[C@@H](C)C[C@H](Cc1ccccc1)NC(=O)c1nc([C@@H](C[C@H](C(C)C)N(C)C(=O)[C@@H](NC(=O)[C@H]2CCCCN2C)C(C)C)OC(C)=O)sc1C | 53.2%
CCC(C)[C@H]1O[C@]2(C=C[C@@H]1C)C[C@@H]1C[C@@H](C/C=C(\C)[C@@H](OC3C[C@H](OC)C(O[C@H]4C[C@H](OC)[C@@H](O)[C@H](C)O4)[C@H](C)O3)[C@@H](C)/C=C/C=C3\CO[C@@H]4[C@H](O)C(C)=C[C@@H](C(=O)O1)[C@]34O)O2 (some centres undefined) | -12.7% (active)
OCCN=Cc1c[nH]c2ccccc12 | 119%
C=C1C(=O)OC2CC3(C)OC3C3OC3C3=CC(OC3=O)C12 (centres undefined) | 32.8% and 65.2%
COc1ccc([As]=[As]c2ccc(OC)c(NCS(=O)(=O)O)c2)cc1NCS(=O)(=O)O (centres undefined) | -54.2% (active)
COc1c(O)c2c3c(c1OC)-c1ccccc1CC3N(C)CC2 (centres undefined) | 120%
C[C@]12CC[C@@H](OC(=O)N(CCCl)N=O)C[C@@H]1CC[C@@H]1[C@@H]2CC[C@]2(C)C(=O)CC[C@@H]12 | -31.4% (active)
CC[C@H](C)[C@H](NC(=O)NC(C)(C)C)C(=O)N(C)[C@H](C[C@@H](OC(C)=O)c1nc(C(=O)N[C@@H](Cc2ccccc2)C[C@H](C)C(=O)OC)cs1)C(C)C | 15.4%

Structure (SMILES) | growth
Cn1cc(C2=C(c3cn(C4CCN(Cc5ccccn5)CC4)c4ccccc34)C(=O)NC2=O)c2ccccc21 | 119%
O=C(Nc1ccc(Cl)cc1)Nc1nccs1 | 16.4%
Cc1ccc(C(=O)NCCCOc2ccc(N3C(N)=NC(N)=NC3(C)C)cc2Cl)cc1S(=O)(=O)F | 123%
C/C=C(\C)C(=O)O[C@@H]1C(O)[C@H]2OC(COC(=O)CCC(=O)CCCCCC[C@H](CCCCC)O[C@@H]3OC(C)[C@H](OC(C)=O)C(O)[C@H]3O2)[C@H]1OC(=O)/C=C/c1ccccc1 (some centres undefined) | -8.84% (active)
O=P1(NCCCl)OCCCN1CCCl (centres undefined) | 99.1%
COc1ccc(/C=C\c2cc(OC)c(OC)c(OC)c2)c(NS(=O)(=O)c2ccc(F)cc2)c1O | 15.9%
O=C(O)CCCc1ccc(N(CCCl)CCCl)cc1 | 77.7%
COC(=O)[C@]12CCC(C)(C)C[C@H]1[C@H]1C(=O)C[C@@H]3[C@@]4(C)C[C@@]5(CC(C)(C)[C@@H]4CC[C@@]3(C)[C@]1(C)CC2)OO[C@@](C)(C(F)(F)F)O5 | 84.5%
CC12CCC3C4CCC(=O)C=C4CCC3C1CC1CC(=O)OC12 (centres undefined) | 102%
CC1=C(CCCNS(C)(=O)=O)C2=C(C)C3(CC3)[C@@](C)(O)C(=O)C2=C1 | -80.9% (active)
CCC(C)(C)[C@H](NC(=O)[C@H]1CCCCN1C)C(=O)N(C)[C@H](C[C@@H](OC(C)=O)c1nc(C(=O)N[C@@H](Cc2ccccc2)C[C@H](C)C(=O)O)cs1)C(C)C | 7.54% (active)
C[CH2][Pb]([CH2]C)([CH2]C)[O]C(=O)COC | -49.3% (active)
O=P1(N(CCCl)CCCl)NCCCO1 (centres undefined) | 108%
CN1C(=O)C23CC4(C56CC78SSC(CO)(C(=O)N7C5Nc5ccccc56)N(C)C8=O)c5ccccc5NC4N2C(=O)C1(CO)SS3 (centres undefined) | -81.7% (active)
O=C=Nc1ccc(Br)cc1 | 83.1%
COc1ccc2c(c1)c(-c1nc(-c3c[nH]c4ncccc34)cs1)cn2CCCCN1CCCCC1 | -75.6% (active)
COc1cc(/C=C(/C)[N+](=O)[O-])ccc1O | -85.4% (active) and -90.3% (active)
O=[N+]([O-])c1ccc2scc3c4ccccc4nc-3c2c1 | -84.5% (active)
CN1C(=O)[C@]23SSC1(C)C(=O)N2[C@H]1Nc2ccccc2C1([C@@]12c4ccccc4N[C@@H]1N1C(=O)C4(C)SS[C@]1(C(=O)N4C)[C@H]2O)[C@@H]3O (some centres undefined) | -88.9% (active)
